Test [1] is described as follows: blockers of polyQ-driven CASP3 activation – cell-based (AID 1583). The note with it: polyglutamine-induced caspase-3 activation, cell assay; stronger effect = higher value;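 tested at 10 µM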.
Test [2] is described as follows: yeast 75Q aggregation reduction – 75Q-TubU reporter (AID 1593). The conditions noted are these: Yeast 75Q polyglutamine aggregation reporter.
The nature of test [3]: restoration of touch response, mutant HTT neurons – whole organism, C. elegans mechanosensory neurons, N-terminal huntingtin (AID 1599). The note with it: C. elegans polyQ-huntingtin mechanosensory neurons, stronger effect = higher value.
Test [4] in a line: blockers of cytochrome c efflux from mitochondria – biochemical, purified mitochondria (AID 1603).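 Note: mouse liver mitochondria challenged with calcium chloride; signal normalized to the plate average as 100%.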 The note with it: stronger effect = lower value.
Test [5] is described as follows: polyglutamine aggregate formation blockers (AID 1604). The conditions noted are these: polyglutamine-induced protein aggregation inhibition assay; stronger effect = higher value; tested at 2.5 µM.
A short description of test [6]: glutamate transport activators, MN-1 cells, MN-1 cell line (AID 1612).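 Note: tested at 1 µM final; 0% = mean of DMSO vehicle wells on each plate; positive means more glutamate uptake than control and negative means less.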 The conditions noted are these: MN-1 motor neuron cells, stronger effect = higher value.
Test [7] in a line: GFP-Q80 aggregate reduction, neuronal-like cells, cell-based, NGF-treated PC12, GFPQ80 (AID 1614).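 Note: lower means fewer inclusions and 0 means no inclusions at all.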 The conditions noted are these: PC12 NGF-treated GFP-polyQ80 inclusion reduction.
A short description of test [8]: 75Q-TubH aggregate inhibition, S. cerevisiae, yeast (AID 1616). The conditions noted are these: S. cerevisiae 75Q-TubH polyglutamine aggregation suppression; stronger effect = higher value.
The target of test [9] is 6-phosphogluconate dehydrogenase, decarboxylating (Homo sapiens) (UniProt P52209). The experiment in a line: inhibition of human phosphogluconate dehydrogenase – biochemical, recombinant enzyme, NADPH absorbance, primary screen (AID 1159550;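 active = at least 20% inhibition of 6-phosphogluconate dehydrogenase activity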). The conditions noted are these: recombinant 6PGD, NADPH absorbance 341 nm; at 10 µM; stronger effect = higher value.
Chain of 6-phosphogluconate dehydrogenase, decarboxylating (Homo sapiens) (P52209 whole entry, looked up, the tested form may be a part): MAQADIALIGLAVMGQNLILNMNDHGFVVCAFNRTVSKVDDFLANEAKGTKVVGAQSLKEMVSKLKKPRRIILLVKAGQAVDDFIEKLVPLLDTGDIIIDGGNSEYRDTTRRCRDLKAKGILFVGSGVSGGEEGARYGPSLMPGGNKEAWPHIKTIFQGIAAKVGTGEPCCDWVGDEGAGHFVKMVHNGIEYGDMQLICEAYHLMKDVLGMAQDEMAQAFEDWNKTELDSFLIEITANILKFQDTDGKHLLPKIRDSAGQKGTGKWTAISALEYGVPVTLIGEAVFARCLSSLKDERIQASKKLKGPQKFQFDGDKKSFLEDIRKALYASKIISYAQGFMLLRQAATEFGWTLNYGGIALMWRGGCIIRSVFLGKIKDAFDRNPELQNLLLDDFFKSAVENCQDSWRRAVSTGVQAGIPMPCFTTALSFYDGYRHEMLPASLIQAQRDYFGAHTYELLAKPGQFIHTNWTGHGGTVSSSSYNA
The target of test [10] is Mitogen-activated protein kinase 7 (Homo sapiens) (UniProt Q13164). The experiment in a line: Gal4-ERK5 driven luciferase induction – cell-based, HTS, primary screen (AID 1508626;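 active = luciferase signal above three times the same-plate solvent-only control wells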;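 note: luciferase driven by Gal4-ERK5 fusion binding five Gal4 sites before minimal TATA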). The note with it: HeLa Gal4-ERK5 transactivation, 18 h, at 5 µM, stronger effect = higher value.
Chain of Mitogen-activated protein kinase 7 (Homo sapiens) (Q13164 whole entry, looked up, the tested form may be a part): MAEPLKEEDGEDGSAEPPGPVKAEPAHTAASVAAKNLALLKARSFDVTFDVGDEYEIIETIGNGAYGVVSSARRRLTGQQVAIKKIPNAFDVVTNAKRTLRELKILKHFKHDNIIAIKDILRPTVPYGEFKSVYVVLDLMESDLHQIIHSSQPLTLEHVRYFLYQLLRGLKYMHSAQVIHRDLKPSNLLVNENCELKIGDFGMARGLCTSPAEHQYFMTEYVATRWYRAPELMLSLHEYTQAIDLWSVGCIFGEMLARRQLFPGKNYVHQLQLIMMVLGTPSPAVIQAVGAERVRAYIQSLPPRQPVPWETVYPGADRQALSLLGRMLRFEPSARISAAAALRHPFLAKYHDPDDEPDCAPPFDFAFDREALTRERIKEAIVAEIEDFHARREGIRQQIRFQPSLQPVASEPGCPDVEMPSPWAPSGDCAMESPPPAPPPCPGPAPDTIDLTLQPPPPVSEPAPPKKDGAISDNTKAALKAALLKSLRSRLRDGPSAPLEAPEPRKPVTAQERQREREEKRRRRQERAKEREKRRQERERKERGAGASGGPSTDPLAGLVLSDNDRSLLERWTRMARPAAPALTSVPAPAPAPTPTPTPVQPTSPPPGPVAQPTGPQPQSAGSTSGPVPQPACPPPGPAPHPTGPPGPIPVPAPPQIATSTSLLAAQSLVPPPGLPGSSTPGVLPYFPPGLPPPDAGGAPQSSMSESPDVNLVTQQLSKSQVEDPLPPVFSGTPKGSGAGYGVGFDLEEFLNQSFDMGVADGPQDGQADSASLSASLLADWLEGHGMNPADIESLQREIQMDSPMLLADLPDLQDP
A short description of test [11]: P. berghei load reduction in hepatocytes – cell-based, HepG2, luciferase luminescence, HepG2 viability, primary screen (AID 624349; in the data active = parasite load remaining mostly below about 12%, no sharp cut-off; inactive = mostly above about 10%;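 note: 100% = mean of DMSO negative control wells on the same plate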). The conditions noted are these: P. berghei liver stage in HepG2, luciferase luminescence, concentration not given here; parasite load remaining: stronger effect = lower value; viability: measured here: HepG2 viability without parasites.
A short description of test [12]: signal quenchers or enhancers, Cy5 substrate/SSB – biochemical, NIH Clinical Collection, E. coli SSB, artefact control for HCV NS3 helicase inhibitor project (AID 743268). The note with it: Cy5-oligo bound E. coli SSB, fluorescence interference.
In test [13] the test system is Hepatitis C virus NS3 helicase. The experiment in a line: blockers of NS3h binding to DNA – biochemical, fluorescence polarization, NIH Clinical Collection, primary screen (AID 743270). The note with it: NS3 helicase binding to Cy5-dT15 DNA, stronger effect = higher value, concentration not given here. Background: Fluorescence polarisation rises when a labelled molecule tumbles more slowly, as on binding a larger partner.

Test [14] concerns the target Single-stranded DNA-binding protein (Escherichia coli (strain K12)) (UniProt P0AGE0). The test is described as follows: SSB-ssDNA binding inhibitors – biochemical, fluorescence polarization, NIH Clinical Collection, counter-screen for HCV NS3 helicase inhibitor project (AID 743271; in the data active = inhibition above about 28%). The note with it: E. coli SSB-DNA binding, stronger effect = higher value, concentration not given here.

Test [15] in a line: compounds distorting NS3 helicase fluorescence signal – biochemical, NIH Clinical Collection, artefact control for HCV NS3 helicase inhibitor project (AID 743272).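 Note: HCV NS3 helicase with a Cy5 labelled single stranded DNA probe.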 The conditions noted are these: fluorescence interference counterscreen, HCV NS3 helicase assay; stronger effect = lower value. (A counterscreen serves to expose hits that act by an unwanted route or on another target.)
Test [16] deals with Calcium-dependent protein kinase 1 (Plasmodium falciparum (isolate 3D7)) (UniProt P62344). The experiment in a line: PfCDPK1 kinase inhibitors, biochemical, TCAMS library (AID 1159585; cut-off not given, nearly all actives have IC50 up to about 0.98 µM;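 note: inhibitors leave more ATP so luminescence rises with inhibition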). The note with it: recombinant PfCDPK1, Kinase-Glo ATP depletion luminescence.
Chain of Calcium-dependent protein kinase 1 (Plasmodium falciparum (isolate 3D7)) (P62344 whole entry, looked up): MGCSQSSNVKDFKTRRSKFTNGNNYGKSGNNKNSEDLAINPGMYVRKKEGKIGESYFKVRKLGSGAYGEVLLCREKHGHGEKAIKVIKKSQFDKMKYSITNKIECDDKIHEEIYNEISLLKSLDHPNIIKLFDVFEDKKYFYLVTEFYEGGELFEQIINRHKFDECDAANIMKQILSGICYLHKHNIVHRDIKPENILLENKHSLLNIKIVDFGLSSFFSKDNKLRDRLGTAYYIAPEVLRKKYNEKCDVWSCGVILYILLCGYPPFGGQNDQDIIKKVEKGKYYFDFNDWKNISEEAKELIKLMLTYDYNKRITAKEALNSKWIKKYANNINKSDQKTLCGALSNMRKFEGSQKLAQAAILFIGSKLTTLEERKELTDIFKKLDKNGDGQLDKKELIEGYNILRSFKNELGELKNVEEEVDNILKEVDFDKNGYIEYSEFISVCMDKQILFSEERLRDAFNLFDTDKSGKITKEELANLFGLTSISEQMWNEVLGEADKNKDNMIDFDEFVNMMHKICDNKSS
The target of test [17] is Plasmodium falciparum protein kinase 6 (PK6, PF3D7_1337100) (UniProt Q8IDW1). The test is described as follows: PfPK6 kinase inhibitors, biochemical, TCAMS library (AID 1159586). The conditions noted are these: recombinant PfPK6, Kinase-Glo ATP depletion luminescence.
Chain of Plasmodium falciparum protein kinase 6 (PK6, PF3D7_1337100) (Q8IDW1 1-305): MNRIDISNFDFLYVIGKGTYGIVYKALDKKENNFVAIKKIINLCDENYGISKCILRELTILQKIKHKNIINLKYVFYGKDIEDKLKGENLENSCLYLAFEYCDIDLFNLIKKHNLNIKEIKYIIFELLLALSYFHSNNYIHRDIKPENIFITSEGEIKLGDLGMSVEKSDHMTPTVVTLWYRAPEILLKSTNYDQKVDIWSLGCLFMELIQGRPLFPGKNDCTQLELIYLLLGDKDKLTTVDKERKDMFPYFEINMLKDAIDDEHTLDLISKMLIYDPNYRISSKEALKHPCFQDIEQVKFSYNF
For test [18], the target named is Protein kinase 7 (PK7), Plasmodium falciparum 3D7 (PF3D7_0213400) (UniProt Q7YTF7). The experiment in a line: inhibition of Plasmodium PK7 catalytic activity – biochemical, TCAMS antimalarial set, Kinase-Glo luminescence (AID 1159587). The conditions noted are these: recombinant PfPK7, Kinase-Glo ATP depletion luminescence. For orientation: Kinase-Glo measures the ATP left after a reaction by luminescence.
Chain of Protein kinase 7 (PK7), Plasmodium falciparum 3D7 (PF3D7_0213400) (Q7YTF7 1-343): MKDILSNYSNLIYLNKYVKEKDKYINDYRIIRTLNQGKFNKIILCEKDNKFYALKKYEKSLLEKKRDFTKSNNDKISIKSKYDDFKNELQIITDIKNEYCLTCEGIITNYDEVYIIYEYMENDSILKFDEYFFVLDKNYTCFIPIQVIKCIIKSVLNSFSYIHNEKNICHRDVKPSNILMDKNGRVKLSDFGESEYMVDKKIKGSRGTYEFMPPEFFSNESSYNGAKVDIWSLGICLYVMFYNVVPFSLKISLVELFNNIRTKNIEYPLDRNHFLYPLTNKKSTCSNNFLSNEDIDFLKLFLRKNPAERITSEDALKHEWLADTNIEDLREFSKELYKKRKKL

Test [19] concerns the target Calcium-dependent protein kinase 4 (Plasmodium falciparum (isolate 3D7)) (UniProt Q8IBS5). The test is described as follows: PfCDPK4 kinase inhibitors, biochemical, TCAMS library (AID 1159588; cut-off not given, nearly all actives have IC50 up to about 0.91 µM). The note with it: recombinant PfCDPK4, Kinase-Glo ATP depletion luminescence.

From PubChem BioAssay come the findings set out here.

Molecules are shown by their SMILES. For some assays here: Potency and affinity values are given separately. The source made the active and inactive calls. Unless noted, the rule behind the calls is not given here.

Chain of Calcium-dependent protein kinase 4 (Plasmodium falciparum (isolate 3D7)) (Q8IBS5 whole entry, looked up): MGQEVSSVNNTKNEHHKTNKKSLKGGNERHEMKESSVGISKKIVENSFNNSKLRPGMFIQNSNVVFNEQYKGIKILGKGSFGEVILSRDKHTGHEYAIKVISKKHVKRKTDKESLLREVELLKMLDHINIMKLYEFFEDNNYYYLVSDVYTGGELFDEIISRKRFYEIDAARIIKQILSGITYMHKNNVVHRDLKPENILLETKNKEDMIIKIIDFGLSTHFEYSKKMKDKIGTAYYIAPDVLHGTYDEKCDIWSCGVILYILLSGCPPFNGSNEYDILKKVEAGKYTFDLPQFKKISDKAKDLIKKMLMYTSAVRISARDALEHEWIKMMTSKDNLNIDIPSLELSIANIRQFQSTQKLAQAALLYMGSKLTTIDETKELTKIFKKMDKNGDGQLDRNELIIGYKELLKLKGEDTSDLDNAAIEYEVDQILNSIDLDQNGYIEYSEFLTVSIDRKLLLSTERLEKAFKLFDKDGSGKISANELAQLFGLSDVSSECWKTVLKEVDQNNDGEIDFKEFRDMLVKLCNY

Turning to `CSCCC(NC=O)C(=O)NC(C)C(=O)O` (configuration not stated), the inhibition in [1] is 3.66%; in [9], 11.9% (inactive). The score in [2] is 1.03. The molecule also yielded a rescue above control in test [3] of 3.86. For the same molecule, the cytochrome c release ratio in [4] was determined as 1.14. Besides, the inhibition of aggregation in test [5] amounted to 81.6%. The glutamate uptake change in test [6] is 9.47%. This molecule also displayed an inclusion score in test [7] of 2. In addition, in [8], the aggregation suppression score is 1.3.
Take `CCCCCC/C=C\CCCCCCCc1cccc(O)c1C(=O)O`: the inhibition in test [9] was 0.888% (inactive). Also, in [10], the luciferase signal was 76 AU (inactive).
As to `O=C(CCCCCCCCCCCCC1CCCC1)Nc1ccc(S(=O)(=O)c2ccc(NC(=O)CCCCCCCCCCCCC3CCCC3)cc2)cc1`, in test [11], the parasite load remaining is 65.7% (inactive) and the viability was found to be 90.8%. In addition, in test [9], the inhibition was 6.93% (inactive). Besides, the luciferase signal in test [10] was 32 AU (inactive).
In the case of `O=C(O)/C=C(/CC(=O)O)C(=O)O`, the inhibition in test [9] is 8.82% (inactive). Also, the luciferase signal in test [10] is 60 AU (inactive).
The corresponding values for `O=C1CC[C@]23/C=C\C(=O)NCCCCNCCCNC(=O)/C=C\c4ccc(c2c4)O[C@@H]3C1` are -0.518% (inactive) and 36 AU (inactive).
`CC=C1[C@H]2C=C(C)C[C@]1(N)c1ccc(=O)[nH]c1C2`: the parasite load remaining in test [11] was 62.9% (inactive). Moreover, in [11], the viability amounted to 72.6%. The fluorescence ratio in test [12] was 0.99 (inactive); in [15], 0.96 (inactive). The figures for the inhibition in test [13], in test [14] and in test [9] were -2.84% (inactive), -1.97% (inactive) and -0.222% (inactive), respectively. Also, the luciferase signal in test [10] is 44 AU (inactive).
`CC(=O)N[C@@H](CCC(=O)O)C(=O)O`: the inhibition is 24.8% in test [1] and 13.8% (inactive) in test [9]. In [2], the score was 1.29. In [3], the rescue above control was determined as 9.63. The cytochrome c release ratio in test [4] amounted to 1.22. The molecule also displayed an inhibition of aggregation in [5] of 74.1%. For the same molecule, the glutamate uptake change in test [6] is -6.23%. Besides, in test [7], the inclusion score turned out to be 2. Moreover, the aggregation suppression score in test [8] amounted to 1.35. The parasite load remaining in test [11] was 196% (inactive). Further, the viability in test [11] is 71.4%.
In the case of `CCOC(=O)CCCCCCCCCCCCC1C=CCC1` (configuration not stated), the inhibition was -0.73% in test [1] and 2.03% (inactive) in test [9]. The score in test [2] is -0.7. Further, the rescue above control in test [3] was -1.18. Also, in test [4], the cytochrome c release ratio was 1.01. The inhibition of aggregation in test [5] was determined as 55.1%. Moreover, the glutamate uptake change in test [6] was -2.82%. In test [7], the inclusion score was 2. In [8], this molecule had an aggregation suppression score of 0.251. Besides, the luciferase signal in [10] was 116 AU (inactive).
Turning to `C=C1C2CCC3(C)C(c4ccoc4)OC(=O)CC13OC1CC(=O)C(C)(C)C(CC(=O)OC)C12C` (configuration not stated), in test [9], the inhibition was -8.25% (inactive). Besides, the luciferase signal in test [10] was 16 AU (inactive).
As for `O/N=C1\CCc2cc(-c3nc(-c4ccc(OCCN5CCCCC5)cc4)[nH]c3-c3ccncc3)ccc21`, the result in test [16], in test [17], in [18] and in [19] was inactive.
On to `COc1ccc2nc(C)cc(N/N=C/c3cc(C)ccc3O)c2c1`, for which the outcome in test [16], in test [17], in [18] and in test [19] was inactive.
For the molecule `C[C@@H]([C@H](CCCc1ccc(Cl)cc1)C(=O)N[C@H](C(=O)Nc1cccnc1)C(C)(C)C)N(O)C=O`, the outcome in [16], in test [17], in test [18] and in test [19] was inactive.

A word on the inhibition: it is the change of the read-out against control, counted positive when it falls. A word on the viability: it is a read-out of living cells in per cent, often relative to untreated cells.
